The list is not random: actives were taken first. Their share in the collection is about 2.4%.
WRN inhibitor – blocks human WRN helicase; Q14191; WRN helicase unwinding, fluorescent forked duplex, kinetic; Potency, µM (titrated, usually from 114 µM), for inactives: at the top dose activity change, negative = inhibition, hits mostly inhibitors; 0.46% of 360,000 active; also: potency is read from the fitted curve at half-maximal effect; % is scaled to controls: 0 for no effect and ±100 for the full control effect; nearly all actives have a fitted effect of over 55% in size
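Kinetic fluorescence helicase assay: unwinding of a quenched forked DNA duplex (100 nM final) with 2 mM ATP final raises red fluorescence (525/598 nm). Compounds sat 15 min at room temperature with 20 nM WRN beforehand.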
FEN1 inhibitor – human FEN1 inhibition | P39748 | Recombinant FEN1 flap cleavage, fluorescence, 15 min | Potency, µM (series often up to 114 µM), for the others: top-dose activity change, negative = inhibition, usual class: inhibitors | 0.35% of 390,000 active | AID 588795; also: potency is read from the fitted curve at half-maximal effect; % is scaled to controls: 0 for no effect and ±100 for the full control effect; nearly all actives have a fitted effect of over 65% in size
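Read-out was taken twice, immediately and after 15 min, following addition of 50 nM substrate to 10 nM FEN1 that had sat with test compound for 15 min at room temperature. Curves came from a four-parameter Hill model.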
Pol eta inh-1 – DNA polymerase eta (human) inhibition | Q9Y253 | recombinant Pol eta, fluorescent DNA replication assay | Potency, µM (doses to about 114 µM), for inactives: top-dose activity change, negative = inhibition, actives largely listed as inhibitors | 1.2% of 390,000 active | AID 588591; also: potency is read from the fitted curve at half-maximal effect; % is scaled to controls: 0 for no effect and ±100 for the full control effect
Target sequence (Q9Y253 whole entry, looked up): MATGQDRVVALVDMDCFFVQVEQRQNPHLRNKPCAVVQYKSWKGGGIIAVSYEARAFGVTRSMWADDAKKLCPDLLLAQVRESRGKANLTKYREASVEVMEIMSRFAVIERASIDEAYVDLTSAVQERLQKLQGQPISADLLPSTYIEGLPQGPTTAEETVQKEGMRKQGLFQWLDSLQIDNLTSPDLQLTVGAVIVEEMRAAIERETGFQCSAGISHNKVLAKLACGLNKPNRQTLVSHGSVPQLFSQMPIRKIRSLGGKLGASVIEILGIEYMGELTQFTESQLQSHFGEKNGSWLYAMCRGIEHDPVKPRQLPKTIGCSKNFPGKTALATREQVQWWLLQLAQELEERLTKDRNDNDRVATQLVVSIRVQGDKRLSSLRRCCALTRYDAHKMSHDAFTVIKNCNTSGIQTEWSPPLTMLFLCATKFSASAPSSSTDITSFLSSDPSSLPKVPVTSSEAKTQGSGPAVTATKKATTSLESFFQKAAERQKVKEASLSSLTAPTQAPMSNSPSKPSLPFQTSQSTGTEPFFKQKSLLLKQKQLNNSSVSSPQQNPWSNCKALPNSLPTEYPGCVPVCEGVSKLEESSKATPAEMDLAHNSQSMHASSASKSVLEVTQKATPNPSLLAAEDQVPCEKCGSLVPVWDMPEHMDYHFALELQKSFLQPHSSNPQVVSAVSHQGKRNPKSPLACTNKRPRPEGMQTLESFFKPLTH
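Fluorescent replication assay: 50 nM final substrate added after a 15 min room-temperature compound preincubation with 10 nM enzyme. Signal taken at 0 min and again at 10 min.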
POLB inh – blocks human DNA polymerase beta activity | Pol beta primer extension/strand displacement, fluorescence kinetic | Potency, µM (top dose mostly 114 µM), for inactives: at the top dose activity change, negative = inhibition, actives largely listed as inhibitors | AID 485314 | P06746 | 1.3% of 340,000 active; also: potency is read from the fitted curve at half-maximal effect; % is scaled to controls: 0 for no effect and ±100 for the full control effect
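Kinetic readout of DNA synthesis with strand displacement by Pol beta. Compound and 10 nM enzyme sit 15 min at room temperature; 50 nM substrate starts the reaction, read immediately and at 10 min.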
POLI inh – blocks human DNA polymerase iota activity; Pol iota fluorescent replication assay, 10 min; Potency, µM (highest dose often 115 µM), without a hit: at the highest dose activity, negative = inhibition, hits mostly inhibitors; 1% of 390,000 active; AID 588590; also: potency is read from the fitted curve at half-maximal effect
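Pol iota at 10 nM preincubated 15 min with compounds at room temperature; reaction started with fluorescent substrate, 50 nM final. Fluorescence read kinetically at 0 and 10 min; buffer-only wells as negative control.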
Pol kappa inh-1 – inhibitors of human DNA polymerase kappa; Q9UBT6; purified Pol kappa, fluorescent DNA synthesis assay, 10 min; Potency, µM (highest dose often 107 µM), for inactives: at the highest dose activity, negative = inhibition, usual class: inhibitors; 0.53% of 400,000 active; AID 588579; also: potency is read from the fitted curve at half-maximal effect; % is scaled to controls: 0 for no effect and ±100 for the full control effect
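Kinetic fluorescence readout at 0 and 10 min followed reaction start with substrate at 50 nM final. Beforehand, enzyme (10 nM Pol kappa) stood 15 min with compound at room temperature; buffer-only wells were negative controls.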
GALK confirm – confirmation of human galactokinase (GALK) inhibitors; Potency, µM (series often up to 115 µM), inactives show at the highest dose activity, negative = inhibition, usual class: inhibitors; purified GALK, Kinase-Glo ATP depletion luminescence; shares compounds with Pol eta inh-1; 70% of 150 active
GALK redox cs – generates H2O2 by redox cycling, flagging GALK artifacts; shares compounds with Pol eta inh-1; Phenol red-HRP H2O2 redox cycling, absorbance 600 nm; Potency, µM (top dose mostly 115 µM), without a hit: at the highest dose activity change, negative = H2O2 signal, most hits filed as inhibitors; 40% of 150 active; AID 2035
HEK293 tox – reduces HEK-293 cell viability in GALK counter-screen; shares compounds with Pol eta inh-1; Potency, µM (highest dose often 46.1 µM), inactives show at the top dose activity change, negative = cytotoxicity, usual class: inhibitors; 10% of 170 active; AID 2547; HEK-293 viability, ATP luminescence (CellTiter-Glo), 24/48 h; also: potency is read from the fitted curve at half-maximal effect; % is scaled to controls: 0 for no effect and ±100 for the full control effect
Pol kappa inh-2 – confirmation of human DNA polymerase kappa inhibitors; shares compounds with Pol eta inh-1; purified Pol-kappa, fluorescent strand-displacement substrate; Potency, µM, most hits filed as inhibitors; 76% of 920 active; also: potency is read from the fitted curve at half-maximal effect
Pol eta inh-2 – Pol eta (human) inhibition, cherry-pick confirmation; AID 720502; 64% of 2,600 active; shares compounds with Pol eta inh-1; Potency, µM, usual class: inhibitors; Pol eta primer extension, TAMRA/BHQ fluorescence, 10 min; also: potency is read from the fitted curve at half-maximal effect
An asterisk follows results filed as active; ? = inconclusive; nt = no result given; [ ] = another dose, or the depositor's remark. Calls follow the shape of the dose curve; as a rule, active = well fitted curve in the direction sought with a large enough effect; inconclusive = small, poorly fitted or top-dose-only effect, or another doubt; inactive = no such curve, though single readings can be large; an effect the other way counts as inactive or inconclusive.

SMILES	WRN inhibitor	FEN1 inhibitor	Pol eta inh-1	POLB inh	POLI inh	Pol kappa inh-1	Pol eta inh-2	others
CC(C)c1ccc(NS(=O)(=O)c2ccc3[nH]cc(C(=O)NCC4CCCO4)c(=O)c3c2)cc1 (stereo unspecified)	nt	1%	89µM*	32µM*	79µM*	-22%	?	Pol kappa inh-2=38*
Cc1[nH]c2ccccc2c1C(=O)C(C)Sc1nc2ccccc2c(=O)n1Cc1cccnc1 (stereo unspecified)	nt	-5%	nt	nt	4%	-6%	nt
Cn1c(=O)n(-c2ccc(C(C)(C)C#N)cc2)c2c3cc(-c4cnc5ccccc5c4)ccc3ncc21	nt	-2%[229 µM]	nt	nt	18%[229 µM]	-13%[229 µM]	nt
C=CCN(CC=C)S(=O)(=O)c1ncn[nH]1	-20%[57.1 µM]	8%	8.9µM*	?	?	?	?
CCC(C)C(NC(=O)OC(C)(C)C)C(=O)NC1COC2CC(n3cc(C)c(=O)[nH]c3=O)OC12 (stereo unspecified)	nt	16%	nt	nt	5%	13%	nt
COc1cc2c(cc1OC)-c1cc(Nc3ccc(C(=O)O)cc3)nc(=O)n1CC2	?	-23%	35µM*	?	?	-27%	?
Nc1nc(N)c2c(Oc3ccc(F)cc3)cccc2n1	nt	7%	nt	nt	?	-12%	nt
O=C(c1ccc2c(c1)OCCO2)N1CCN(S(=O)(=O)c2c(F)cccc2F)CC1	nt	1%	-23%	nt	29%	6%	nt
CSc1cccc(N2CC(C(=O)N(CC(C)C)c3c(N)n(Cc4ccccc4)c(=O)[nH]c3=O)CC2=O)c1 (stereo unspecified)	-10%[11.6 µM]	-1%	25µM*	nt	?	?	?
O=C(NCC1CC1)c1ccc2nc(-c3ccoc3)c(-c3ccoc3)nc2c1	nt	-10%	nt	nt	46%	-12%	nt
O=C(NCCn1cc(SCc2ccccc2Cl)c2ccccc21)c1cccs1	nt	-17%	-17%	4%	0%	2%	nt
COc1ccc(NC(=O)c2c(N)c(C(=O)c3ccc(OC)cc3)n3ccccc23)cc1	nt	-21%	nt	34%	-27%	0%	nt
CC(=O)Oc1ccccc1C(=O)Nc1ccccc1	nt	-9%	-14%	nt	?	-22%	nt
CC1=C2C(CCS2(=O)=O)CC2(C1)C(=O)OC(C)(C)OC2=O (stereo unspecified)	-27%	-10%	79µM*	?	?	?	?
Cc1ccc(CCNC(=O)Cn2ncc3c(=O)oc4ccccc4c32)cc1	nt	15%	-5%	13%	1%	-8%	nt
Cc1cnc(C(=O)NCC(=O)Nc2ccccc2Br)cn1	-4%[11.6 µM]	1%	32µM*	nt	18µM*	?	?	Pol kappa inh-2=?
COC(=O)c1ccccc1NC1=C/C(=N\S(=O)(=O)c2ccc(C(=O)O)cc2)c2ccccc2C1=O	?	20µM*	14µM*	32µM*	1.1µM*	?	nt	GALK confirm=?;GALK redox cs=12µM*;HEK293 tox=?
Cc1ccnc2nc(C(=O)OCC(=O)c3ccc(NC(=O)CC(C)C)cc3)nn12	-15%	-11%	?	nt	?	-38%	nt
COc1ccc(C2C3C=CCC(c4cccc(-c5ccc(N(C)C)cc5)c4)C3C(=O)N2Cc2ccccc2)cc1Cl (stereo unspecified)	nt	-9%	nt	nt	1%	-5%	nt
Cn1c2ccccc2c(=O)n2c(=O)c3ccccc3cc12	nt	nt	nt	11%	nt	nt	nt	GALK confirm=11µM*;GALK redox cs=9.4µM*;HEK293 tox=0%
S=c1[nH]nc(-c2ccco2)n1/N=C/C=C/c1ccco1	?	-30%	28µM*	35µM*	11µM*	79µM*	85*
COC(=O)c1cc(C(=O)OC)cc(-n2c(C)cc(C(=O)COC(=O)CNS(=O)(=O)c3ccc(C)cc3)c2C)c1	-24%[57.1 µM]	-12%	22µM*	-5%	?	-32%	?
COc1c(OC2OC(C(=O)O)C(O)C(O)C2O)cc(O)c2c(=O)cc(-c3ccccc3)oc12 (stereo unspecified)	-1%	?	-10%	19%	-9%	-33%	nt
COc1cc(/C=N/NC(N)=S)ccc1OCC(=O)Nc1ccc(C)c(C)c1	-19%	-1%	?	-1%	?	5%	nt
CN(C)c1ncc2nc(-c3ccc(F)cc3)c(=O)n(C)c2n1	nt	nt	nt	nt	nt	2%[60.1 µM]	nt
SMILES	WRN inhibitor	FEN1 inhibitor	Pol eta inh-1	POLB inh	POLI inh	Pol kappa inh-1	Pol eta inh-2	others
O=C(NC1CCCCC1)N1CCCc2ccccc21	9%	-13%	-10%	83%	16%	-1%	nt
COc1ccc(C2=Nn3c(nnc3-c3ccccc3Cl)SC2)cc1OC1CCOC1 (stereo unspecified)	nt	0%	-7%	nt	-12%	-22%	nt	Pol kappa inh-2=8.4*
Cc1ccc(CNC(=O)COCc2cc(-c3ccc4c(c3)OCO4)on2)cc1	nt	7%	-7%	0%	16%	6%	nt
Cc1ccc2c(c1)N(C(=O)N1CCC(C(=O)NCCc3ccc(Cl)cc3)CC1)CC(C)O2 (stereo unspecified)	nt	-1%	-10%	-1%	?	1%	nt
Cc1ccccc1NC(=O)CSc1[nH]c(=O)cc(C)c1C#N	-27%[57.1 µM]	?	20µM*	3%	?	?	?
O=C(N/N=C/c1cc(Cl)cc([N+](=O)[O-])c1O)c1ccccc1NS(=O)(=O)c1cccs1	-18%[11.6 µM]	-33%	?	-5%	?	-9%	?
Cc1cc(C)c(C(=O)/C=C/c2ccco2)c(=O)[nH]1	-3%[11.6 µM]	-4%	56µM*	14µM*	?	?	85*
Cc1ccc(Cl)cc1NC(=O)CCn1cnc2ccccc2c1=O	nt	5%	45µM*	?	?	-6%[60.1 µM]	76*

Screening data (PubChem)
